“And” between values parts separate entries of the source, which are not always exact repeats. Identical values can stand only once. Records with an inconclusive call do not appear. Values without a mark were called inactive. The source made the active and inactive calls. Calls come from the whole dose curve; as a rule, active = well fitted curve in the direction sought with a large enough effect in the repeat runs; inconclusive = weak or mixed curves; inactive = no such curve, though single readings can be large; an effect the other way counts as inactive or inconclusive.
target: Cytochrome P450 2C9 (Homo sapiens) (UniProt P11712); experiment: Cytochrome P450 Family 2 Subfamily C Member 9 (CYP2C9) small molecule antagonists: luciferase reporter qHTS assay (AID 1671198); conditions: P450-Glo CYP2C9 enzyme assay, luciferin luminescence; series mostly up to 115 µM; activity change, negative = inhibition: at the top concentration
Sequence (P11712 whole entry, looked up): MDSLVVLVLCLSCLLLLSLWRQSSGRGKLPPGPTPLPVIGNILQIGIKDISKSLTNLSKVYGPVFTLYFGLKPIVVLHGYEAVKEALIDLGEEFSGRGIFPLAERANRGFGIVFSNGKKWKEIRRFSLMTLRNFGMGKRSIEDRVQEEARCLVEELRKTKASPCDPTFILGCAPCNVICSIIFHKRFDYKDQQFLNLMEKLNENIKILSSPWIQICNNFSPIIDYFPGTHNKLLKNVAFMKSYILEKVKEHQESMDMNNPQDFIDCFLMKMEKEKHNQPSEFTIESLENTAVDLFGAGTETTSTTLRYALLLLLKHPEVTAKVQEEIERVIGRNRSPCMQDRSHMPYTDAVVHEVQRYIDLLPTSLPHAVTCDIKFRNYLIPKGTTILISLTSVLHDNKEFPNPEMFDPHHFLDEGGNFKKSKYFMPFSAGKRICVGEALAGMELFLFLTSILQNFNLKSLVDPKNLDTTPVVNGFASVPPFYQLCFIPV
Procedure, shortened: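 Enzyme-substrate mix preincubated with compound 10 min at room temperature; reaction started with NADPH regeneration solution, 1 h 37C. Luminescent luciferin product read after 20 min detection reagent.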
% is set by controls: 0 for no effect and ±100 for the full control effect; potency is the fitted concentration of half-maximal effect.
Note: nearly all actives have a fitted effect of over 50% in size.

SMILES	activity change, negative = inhibition	Potency
CCC1CO1 (configuration not stated)	1.92%	
CC1(C)S[C@@H]2[C@H](NC(=O)C(c3ccccc3)S(=O)(=O)O)C(=O)N2[C@H]1C(=O)O (some centres not stated)	-22.4% [at 53 µM]	
CC(=O)NC1(c2cccc(F)c2)CCN(CC[C@@]2(c3ccc(Cl)c(Cl)c3)CN(c3ccccc3)C(=O)CO2)CC1		8.96 µM (active)
CN(C)CCC=C1c2ccccc2C=Cc2ccccc21	9.55% [at 53 µM]	
NC(=O)c1ccncc1	1.66%	
CCCCCCC(C)(C)C(=O)O		31.7 µM (active)
Cc1ccco1	-0.889%	
O=C1c2ccccc2C(=O)C1c1ccc(Br)cc1		3.47 µM (active)
C[C@@H]1CC(=O)NN=C1c1ccc(NN=C(C#N)C#N)cc1		1.38 µM (active) and 1.23 µM (active)
Cc1ccc(C(C)(C)O)cc1	-8.6%	
Cc1cc(C)c(N)cc1C		35.5 µM (active)
CCCCC(CC)CN (configuration not stated)	-9.05%	
O=C(OC(=O)c1ccccc1)c1ccccc1	1.34%	
CC[N+](CC)(CCNC(=O)C(=O)NCC[N+](CC)(CC)Cc1ccccc1Cl)Cc1ccccc1Cl	-8.33% [at 53 µM]	
CC(O)c1ccccc1 (configuration not stated)	-5.07%	

target: Cytochrome P450 1A2 (Homo sapiens) (UniProt P05177); experiment: Cytochrome P450 Family 1 Subfamily A Member 2 (CYP1A2) small molecule antagonists: luciferase reporter qHTS assay (AID 1671199); conditions: P450-Glo CYP1A2 enzyme, luciferin luminescence, 1 h; series mostly up to 53 µM; activity change, negative = inhibition: at the top concentration
Sequence (P05177 whole entry, looked up): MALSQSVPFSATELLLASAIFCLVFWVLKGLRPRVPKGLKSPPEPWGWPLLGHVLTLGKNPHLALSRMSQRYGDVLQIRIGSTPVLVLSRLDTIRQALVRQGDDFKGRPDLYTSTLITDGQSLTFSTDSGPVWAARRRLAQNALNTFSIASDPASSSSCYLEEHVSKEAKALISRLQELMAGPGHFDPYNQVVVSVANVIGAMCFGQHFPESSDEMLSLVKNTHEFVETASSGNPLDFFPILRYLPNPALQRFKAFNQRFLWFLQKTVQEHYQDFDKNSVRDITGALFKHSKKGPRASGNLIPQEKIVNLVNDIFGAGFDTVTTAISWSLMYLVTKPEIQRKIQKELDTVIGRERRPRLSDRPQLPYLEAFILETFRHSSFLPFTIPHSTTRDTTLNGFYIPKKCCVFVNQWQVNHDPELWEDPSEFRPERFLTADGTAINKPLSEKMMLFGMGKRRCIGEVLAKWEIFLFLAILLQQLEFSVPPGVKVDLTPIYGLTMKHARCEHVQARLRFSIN
Procedure, shortened: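 Compounds were incubated with CYP1A2 and a luminogenic proluciferin substrate for 10 min at room temperature before the reaction was started with NADPH regeneration solution. After 1 h, detection reagent was added and light output, proportional to CYP activity, was recorded.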

SMILES	activity change, negative = inhibition	Potency
CC1=C(CC=O)C(C)(C)CCC1	-25.8% [at 115 µM]	
CCCCCCCC/C=C\CCCCCCCCO		28.2 µM (active)
C=Cc1ccc(S(=O)(=O)O)cc1		71 µM (active)
C[C@@]12CCC[C@H]1[C@@H]1CC[C@H]3C[C@@H](O)CC[C@]3(C)[C@H]1CC2	-8.97%	
O=C(O)CCc1nc(-c2ccccc2)c(-c2ccccc2)o1	14.1%	
O=C1C(=O)c2ccccc2C(O)=C1C1CCC(c2ccc(Cl)cc2)CC1 (configuration not stated)	-15.9%	
C(=C\c1ccccc1)/c1ccccc1		4.99 µM (active)
Cc1cc(=O)c2c(O)c3c(O)cc(=O)c4c3c3c(cc(O)c1c23)C(C)(C)C=4O	-22.1% [at 23.6 µM]	
Cc1ccccc1N=C(N)Nc1ccccc1C	-14.4% [at 115 µM]	
CCCCCCCCOc1ccc(C(=O)O)cc1	-10.4% [at 115 µM]	
CCOC(=O)c1ccc(I)cc1		10.1 µM (active)
Oc1cccc(Nc2ccccc2)c1		11.7 µM (active)
CC1=Nc2ccc3ccccc3c2C1(C)C		20 µM (active)
O=C1NC(=O)c2cc([N+](=O)[O-])ccc21		28.5 µM (active)
Brc1cc(Br)c(Oc2cc(Br)c(Br)cc2Br)cc1Br	-19.3%	
CS(=O)(=O)c1ccc(-c2cn3ccccc3n2)cc1		0.456 µM (active)
Cc1cccc(N(C)C(=S)Oc2ccc3c(c2)CCC3)c1		10.2 µM (active)
Brc1cc2ccccc2c2ccccc12		0.32 µM (active)
C=C1c2cccc(O)c2C(O)=C2C(=O)[C@]3(O)C(O)=C(C(N)=O)C(=O)[C@@H](N(C)C)[C@@H]3[C@@H](O)[C@H]12	3.55%	

target: Voltage-gated inwardly rectifying potassium channel KCNH2 (Homo sapiens) (UniProt Q12809); experiment: Human Ether-a-go-go-Related Gene (hERG) channel small molecule antagonists: fluorescence cell-based qHTS assay (AID 1671200); conditions: hERG-U2OS cells, FluxOR thallium flux fluorescence; series mostly up to 76.8 µM; activity change, negative = inhibition: at the top concentration;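 for activity change, negative = inhibition: hERG-expressing U2OS cells given a thallium stimulus after FluxOR II dye loading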
Sequence (Q12809 whole entry, looked up): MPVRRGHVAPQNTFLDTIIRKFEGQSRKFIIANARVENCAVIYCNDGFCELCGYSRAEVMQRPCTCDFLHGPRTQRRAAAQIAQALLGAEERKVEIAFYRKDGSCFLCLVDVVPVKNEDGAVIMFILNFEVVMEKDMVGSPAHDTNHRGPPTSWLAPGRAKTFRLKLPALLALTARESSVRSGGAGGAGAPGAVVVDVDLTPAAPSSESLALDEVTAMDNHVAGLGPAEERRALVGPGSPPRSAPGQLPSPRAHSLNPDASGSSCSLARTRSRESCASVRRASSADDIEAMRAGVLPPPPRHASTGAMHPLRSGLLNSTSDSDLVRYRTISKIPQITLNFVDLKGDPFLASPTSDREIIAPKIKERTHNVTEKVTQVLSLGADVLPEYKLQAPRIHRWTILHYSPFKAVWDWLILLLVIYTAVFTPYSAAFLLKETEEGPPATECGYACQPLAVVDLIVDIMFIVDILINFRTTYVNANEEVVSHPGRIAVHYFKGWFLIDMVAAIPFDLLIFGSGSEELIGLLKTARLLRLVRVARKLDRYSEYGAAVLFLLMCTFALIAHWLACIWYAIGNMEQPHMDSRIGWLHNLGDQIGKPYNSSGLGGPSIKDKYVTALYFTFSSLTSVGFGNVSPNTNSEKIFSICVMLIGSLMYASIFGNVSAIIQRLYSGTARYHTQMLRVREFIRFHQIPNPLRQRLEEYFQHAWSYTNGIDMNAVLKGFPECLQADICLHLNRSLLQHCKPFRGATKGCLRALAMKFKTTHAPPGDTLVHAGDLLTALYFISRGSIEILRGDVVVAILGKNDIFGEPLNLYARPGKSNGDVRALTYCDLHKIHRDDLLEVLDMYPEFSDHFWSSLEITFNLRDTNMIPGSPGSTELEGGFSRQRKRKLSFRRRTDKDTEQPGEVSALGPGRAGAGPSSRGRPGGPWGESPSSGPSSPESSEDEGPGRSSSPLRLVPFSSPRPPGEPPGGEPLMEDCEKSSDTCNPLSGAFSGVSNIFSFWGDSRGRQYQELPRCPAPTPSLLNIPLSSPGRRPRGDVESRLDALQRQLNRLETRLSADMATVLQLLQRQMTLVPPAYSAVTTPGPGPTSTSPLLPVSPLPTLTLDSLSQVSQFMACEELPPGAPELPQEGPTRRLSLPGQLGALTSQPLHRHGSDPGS
Procedure, shortened: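 Channel function was assessed by thallium flux. Cells seeded the previous day and kept at 37 C took up FluxOR II dye over 1 h in the dark at room temperature, then sat another 10 min before stimulation.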

SMILES	activity change, negative = inhibition	Potency
CCC1CO1 (configuration not stated)	2.08%	
CC1(C)S[C@@H]2[C@H](NC(=O)C(c3ccccc3)S(=O)(=O)O)C(=O)N2[C@H]1C(=O)O (some centres not stated)	3.53% [at 35.3 µM]	
CC(=O)NC1(c2cccc(F)c2)CCN(CC[C@@]2(c3ccc(Cl)c(Cl)c3)CN(c3ccccc3)C(=O)CO2)CC1		13.8 µM (active)
CC1=C(CC=O)C(C)(C)CCC1	-4.84%	
O=C1c2ccccc2C(=O)C1c1nc2ccccc2c(Br)c1O	-0.762%	
CN1CC(=O)N2[C@H](c3ccc4c(c3)OCO4)c3[nH]c4ccccc4c3C[C@@H]2C1=O	1.42% [at 35.3 µM]	
CCCCCCCC/C=C\CCCCCCCCO	1.51%	
C=Cc1ccc(S(=O)(=O)O)cc1	-0.771%	
C[C@@]12CCC[C@H]1[C@@H]1CC[C@H]3C[C@@H](O)CC[C@]3(C)[C@H]1CC2	-12.2% [at 35.3 µM]	
O=C(O)CCc1nc(-c2ccccc2)c(-c2ccccc2)o1	3.07% [at 35.3 µM]	
NC(=O)c1ccncc1	-0.747%	
CCCCCCC(C)(C)C(=O)O	0.309%	
O=C1C(=O)c2ccccc2C(O)=C1C1CCC(c2ccc(Cl)cc2)CC1 (configuration not stated)	2.78% [at 35.3 µM]	
C(=C\c1ccccc1)/c1ccccc1	-9.23%	
Cc1cc(O)ccc1O	10.4%	
Cc1cc(=O)c2c(O)c3c(O)cc(=O)c4c3c3c(cc(O)c1c23)C(C)(C)C=4O	-4.56% [at 15.8 µM]	
Cc1ccco1	-0.319%	
Cc1ccccc1N=C(N)Nc1ccccc1C	-23.5%	
CCCCCCCCOc1ccc(C(=O)O)cc1	0.529%	

SMILES	activity change, negative = inhibition	Potency
CCOC(=O)c1ccc(I)cc1	-10.4%	
Oc1cccc(Nc2ccccc2)c1	-14.8%	
O=C1c2ccccc2C(=O)C1c1ccc(Br)cc1	-2.23% [at 35.3 µM]	
c1ccc2sc(SN(C3CCCCC3)C3CCCCC3)nc2c1	3.45%	
Cc1ccc(C(C)(C)O)cc1	4.02%	
CC1=Nc2ccc3ccccc3c2C1(C)C	-16.5%	
Cc1cc(C)c(N)cc1C	1.15%	
O=C1NC(=O)c2cc([N+](=O)[O-])ccc21	4%	
Brc1cc(Br)c(Oc2cc(Br)c(Br)cc2Br)cc1Br	-16.9% [at 35.3 µM]	
CS(=O)(=O)c1ccc(-c2cn3ccccc3n2)cc1	6.35% [at 35.3 µM]	
Cc1cccc(N(C)C(=S)Oc2ccc3c(c2)CCC3)c1	-2.74% [at 35.3 µM]	
CCCCC(CC)CN (configuration not stated)	-3.25%	
O=C(OC(=O)c1ccccc1)c1ccccc1	0.0311%	
Brc1cc2ccccc2c2ccccc12	0.22%	
CC[N+](CC)(CCNC(=O)C(=O)NCC[N+](CC)(CC)Cc1ccccc1Cl)Cc1ccccc1Cl	6.63% [at 35.3 µM]	
C=C1c2cccc(O)c2C(O)=C2C(=O)[C@]3(O)C(O)=C(C(N)=O)C(=O)[C@@H](N(C)C)[C@@H]3[C@@H](O)[C@H]12	0.77% [at 35.3 µM]	
CC(O)c1ccccc1 (configuration not stated)	4.11%	
COC(=O)[C@H]1[C@H]2C[C@@H]3c4[nH]c5cc(OC)ccc5c4CCN3C[C@H]2C[C@@H](OC(=O)/C=C/c2ccc(O)c(OC)c2)[C@@H]1OC		0.848 µM (active)
CC(C)=CCC1C(=O)N(c2ccccc2)N(c2ccccc2)C1=O	-2.3% [at 35.3 µM]	
